# Compounds with a hit are over-represented: about 2.9% of the library has one in this group of screens.
# Nrf2 activator = activates Nrf2 signaling; 410,000 compounds, 0.31% hits; Potency, µM (highest dose often 46.1 µM), without a hit: at the top dose activation, hits mostly activators; AID 624171; AREc32 ARE-luciferase reporter (MCF7-derived line), luminescence, 24 h; also: % of control where 0% means no effect; nearly all actives have a fitted effect of over 65% in size
#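 AREc32_Fluc, 1000 cells/well, OPTI-MEM + 5% FBS, o/n 37 deg C 5% CO2; 23 nL cpd by pin tool, 24 hr; Steady-Glo 30 min RT, luminescence.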
# A549 tox = counter-screen for Nrf2 inhibitors: cytotoxicity in A549 cells | A549 ARE-Fluc cells, CellTiter-Fluor viability, 18-24 h | Potency, µM (doses to about 46 µM), for inactives: top-dose activity change, negative = cytotoxicity, most hits filed as inhibitors | 390,000 compounds, 0.16% hits | AID 504648; also: % is scaled to controls: 0 for no effect and ±100 for the full control effect
#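 A549 ARE_Fluc cells in 5% FBS OPTI-MEM were exposed to compounds in concentration-response for 18-24 h at 37 deg C. Viability was read by CellTiter-Fluor fluorescence (Ex 405/Em 525) after 30 min, before the luciferase read.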
# S2 tox = cell viability loss in ATXN counter-screen. 400,000 compounds, 0.49% hits. Potency, µM (highest dose often 56.7 µM), actives largely listed as cytotoxic. S2 cells (HEK-293 line with an ATXN2-luciferase reporter) viability, CellTiter-Fluor protease fluorescence, 24 h; also: nearly all actives have a fitted effect of over 40% in size
# Nrf2 inh = Nrf2 pathway inhibition; A549 ARE-Fluc reporter, luciferase luminescence, 18-24 h; Potency, µM (highest dose often 46 µM), for inactives: at the highest dose activity change, negative = inhibition, usual class: inhibitors; 360,000 compounds, 2.1% hits; AID 504444; also: % is scaled to controls: 0 for no effect and ±100 for the full control effect; nearly all actives have a fitted effect of over 60% in size
#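 Nrf2 activity is the BugLite luminescence, read 15 min after reagent at room temperature, following CellTiter-Fluor cytotoxicity readout (30 min, 37C). Compound titrations were applied for 18-24 h to 5000 A549 ARE_Fluc cells/well in 5% FBS OPTI-MEM.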
# ATXN2 expr inh = inhibitors of ATXN2 expression; HEK-293 ATXN2-luciferase reporter, luminescence, 24 h; Potency, µM (titrated, usually from 57 µM), for the others: at the highest dose activity change, negative = inhibition, hits mostly inhibitors; 360,000 compounds, 0.72% hits; AID 1745845; also: % is scaled to controls: 0 for no effect and ±100 for the full control effect; nearly all actives have a fitted effect of over 55% in size
#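 ATXN2-luciferase reporter cells (luciferase flanked by upstream and downstream ATXN2 gene portions) were treated 24 h at 37 °C with compounds at up to 57 uM. SteadyGlo luminescence gave expression; GF-AFC fluorescence gave viability.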
# An asterisk follows results filed as active; i = inactive; ? = inconclusive; . = no result given; ! = not confirmed by another sample; [ ] = remark or other dose. Calls follow the shape of the dose curve; as a rule, active = well fitted curve in the direction sought with a large enough effect; inconclusive = small, poorly fitted or top-dose-only effect, or another doubt; inactive = no such curve, though single readings can be large; an effect the other way counts as inactive or inconclusive. Potency is read from the fitted curve at half-maximal effect.
SMILES,Nrf2 activator,A549 tox,S2 tox,Nrf2 inh,ATXN2 expr inh
O=C(CCn1cncn1)NCC1Cc2cc(-c3ccsc3)cc(Cl)c2O1 (configuration not stated),.,.,i,.,.
Nc1c(C(=O)Nc2ccc(OC(F)(F)F)cc2)sc2nc(-c3ccncc3)ccc12,6%,-4%,.,6.5µM*,.
COc1ccc(S(=O)(=O)NC2CCCCC2)cc1-n1cnnn1,0%,-6%,i,0%,-21%[11.3 µM]
CC1(C)CCC(=NNC(N)=S)CC1,7%,17%,?,5%,-34%
Cc1ccc(CCNC(=O)c2cc3c(s2)-c2ccccc2OC3)cc1,0%,?,.,18µM*,.
O=C(NCCc1nc2ccccc2n1CCOc1ccccc1)C1CCCCC1,.,?,.,26µM*,.
Cc1ccc(S(=O)(=O)N(C)C)cc1NC(=O)C(C)N(C)Cc1sccc1C (configuration not stated),0%,-18%,i,13µM*,?
CC(=O)c1c(C)[nH]c(C(=O)OCC(=O)Nc2ccc(C)cc2[N+](=O)[O-])c1C,8%,-17%,i,5.8µM*,-36%
COc1cc(CN2CCC3(CCC(CNC(=O)c4ccco4)O3)CC2)ccc1O (configuration not stated),.,.,i,.,.
COC(=O)CCn1nnc(-c2cccs2)n1,2%,-4%,i,4%,2%
O=C(Nc1cccc(S(=O)(=O)N2CCOCC2)c1)c1cccc(S(=O)(=O)N2CCCCC2)c1,-1%,-4%,?,?,-9%
CC1(C)CC(=O)C=C(C#CC2(O)CCCCC2)C1,?,.,16µM*,.,?
CC1CN(S(=O)(=O)c2ccc(C(=O)Nc3nc(-c4cc5ccccc5o4)cs3)cc2)CC(C)O1 (configuration not stated),0%,7.3µM*,i,3.7µM*,?
Cc1ccc(C(=O)CN2C(=O)c3ccccc3S2(=O)=O)cc1,-3%,-4%,i,21µM*,1µM*
COc1ccc(NC(=O)C2Cc3c(-c4ccc5c(c4)OCO5)ccnc3O2)cc1OC (configuration not stated),0%,.,2.5µM*,.,?
O=C(CN1C(=O)CSc2ccc(S(=O)(=O)N3CCCCC3)cc21)NCc1ccc(F)cc1Cl,0%,-1%,i,.,-10%
CCOC(=O)C1=C(c2ccccc2)N=c2s/c(=C\c3ccc(O)cc3)c(=O)n2C1c1cccs1 (configuration not stated),-1%,?,?,16µM*,28µM*
Cc1c(C#N)c(NC(=O)CCl)n(Cc2cccs2)c1C,?,?,.,15µM*,?
O=C(NC(c1ccc(F)cc1)c1ccc2ccccc2n1)C1CCN(CCOc2ccc(Cl)cc2)CC1 (configuration not stated),-3%,.,14µM*,.,?
Cc1occc1C(=O)NCCN1Cc2ccccc2OC(c2ccccc2F)C1 (configuration not stated),.,.,i,.,.
CCc1ccc2nc(N3CCC(C(=O)O)CC3)sc2c1,-2%,-5%,i,?,14µM*
Cc1cccc(Cn2ncc3c4sc(C)cc4n(C)c3c2=O)c1,.,-3%,.,-14%,.
CC(C)c1ccc(CN(Cc2ccco2)c2cnc(S(C)(=O)=O)nc2C(=O)Nc2ccccc2)cc1,2%,8%,i,8%,15%
CCC(C)(C)C1CCc2c(sc(N)c2C(N)=O)C1 (configuration not stated),3%,8%,i,18µM*,-14%
CCOc1ccccc1CNC(=O)CSc1n[nH]c(-c2ccccc2Cl)n1,-1%,17%,.,.,.
SMILES,Nrf2 activator,A549 tox,S2 tox,Nrf2 inh,ATXN2 expr inh
O=C(CC(c1ccccc1)c1cc(Br)ccc1O)NCC1(c2ccccc2)CCCC1 (configuration not stated),-3%,?,35µM*,?,?
CCOc1cc(-c2cc(-c3ccc(C)o3)nc(N)c2C#N)ccc1O,5%,?,i,15µM*,7%
CCOC(=O)c1c2c(n(-c3ccc(OC)cc3)c1C)C(=O)C(=O)c1ccccc1-2,-3%,?,8.9µM*,?,8.9µM*
COC(=O)CS(=O)(=O)c1nc2ccccc2nc1N1CCCCC1,?,-4%,?,7%,?
COC(=O)c1sccc1NC(=O)c1ccco1,11µM*,1%,i,-1%,-3%
CCc1ccc2[nH]c(=O)c(C3C(C#N)=C(N)Oc4c3ccc3cccnc43)cc2c1 (configuration not stated),0%,?,i,15µM*,?
CCOC(=O)c1c(C)[nH]c(C(=O)OCC(=O)Nc2sccc2C(N)=O)c1C,-1%,?,13µM*,8.2µM*,?
N#C/C(=C\c1ccccn1)c1ccccn1,22µM*,-2%,?,?,8%
Cc1cc(C(=O)COC(=O)c2ccccc2O)c(C)n1CC1CCCO1 (configuration not stated),-2%,0%,i,?,0.35µM*
COc1ccc(C2=NS(=O)(=O)N(C)C(C(=O)N3CCc4ccccc4C3)=C2)cc1OC,4%,-28%,i,15µM*,?
Cc1ccc(C(=O)NC(=S)NNC(=O)c2ccccc2)cc1,0%,-17%,i,?,.
COc1ccc(/C=C2\SC(c3ccc(C)cc3)=NC2=O)cc1OC,0%,-2%,i,16µM*,11%
Cc1ccc(C(=O)c2cc([N+](=O)[O-])ccc2N2CC(C)OC(C)C2)cc1 (configuration not stated),0%,-30%,?,2%,.
CCc1ccccc1Nc1cc(C(=O)NCCCN(C)C2CCCCC2)c2ccccc2n1,2%,3%,16µM*,20%,?
Cc1nc2oc3ccccc3c(=O)c2cc1C(=O)O,0%,-4%,i,9%,17%
CC[n+]1ccc(/C=C2\Sc3ccccc3N2CCCS(=O)(=O)[O-])c2ccccc21,2%,-8%,i,-3%,-9%
Cc1ccc(S(=O)(=O)Nc2ccc3c(c2)CCC3)cc1,0%,?,i,12µM*,?
Cn1c2cc(Br)sc2c2cnn(Cc3ccccc3F)c(=O)c21,.,-3%,.,3%,.
COc1cc(C(=O)Nc2nc(-c3ccc(F)cc3)cs2)ccc1OCC(=O)N1CCOCC1,-2%,-13%,?,21µM*,?
COc1ccc(-c2cnnc(N/N=C/c3ccc(O)cc3)n2)cc1,28%,-9%,?,19%,0%
CCOc1cc(CNC(=O)c2ccc(NC(=O)c3nsc4ccccc34)cc2)ccc1OC,0%,1%,.,.,.
O=C1/C(=C\c2ccco2)CCC/C1=C\c1ccco1,10µM*,0%,i,8%,76%
Cc1nc2ccccc2c2oc(C(=O)NCCCN3CCCC(C)C3)cc12 (configuration not stated),8%,21µM*,?,?,-21%
CCc1ccc(C2c3[nH]c4ccccc4c3CCN2C(=O)CNC(N)=O)cc1 (configuration not stated),3%,-18%,i,-18%,-10%

# From PubChem BioAssay
